For eight molecules, z-score and composite z-score results are on record in PubChem BioAssay.

Test [1] can be described thus: compound effects on lung adenocarcinoma cell viability – A549, calcein-AM fluorescence, 48 h, basal, profiling panel (AID 1162). Note: test concentration not given here. The following applies: higher = more signal.
Test [2] is described as follows: compound effects on differentiated 3T3-L1 adipocyte viability – cell-based, 3T3-L1 adipocytes, calcein-AM fluorescence, 48 h, basal, profiling panel (AID 1163). Note: test concentration not given here. Conditions: 3T3-L1 adipocytes viability, higher = more signal.
Test [3] can be described thus: compound effects on hepatocellular carcinoma cell viability – HepG2, calcein-AM fluorescence, 48 h, basal, profiling panel (AID 1164). Note: test concentration not given here. Conditions: higher = more signal.
Test [4] can be described thus: compound effects on multiple myeloma cell viability – MM1S, calcein-AM fluorescence, 48 h, basal, profiling panel (AID 1165). Note: test concentration not given here. Conditions: higher = more signal.
Test [5] is described as follows: calcein-AM signal in unstimulated myeloma cells – cell-based, calcein-AM fluorescence, 48 h, PK04 Diversity Set, profiling panel (AID 1166).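 Note: cells grown under basal conditions without added stimulus; test concentration not given here.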 The following applies: RPMI8226 myeloma viability, higher = more signal.
The nature of test [6]: JC-1 mitochondrial signal, unstimulated HepG2 cells – cell-based, JC-1 fluorescence, 24 h, 100 nL compound, profiling panel (AID 1167). Note: test concentration not given here. The following applies: HepG2 mitochondrial potential, higher = more signal.
Test [7] can be described thus: JC-1 mitochondrial signal, unstimulated adipocytes – cell-based, JC-1 fluorescence, 3T3-L1 adipocytes, 24 h, 100 nL compound, profiling panel (AID 1168). Note: test concentration not given here. The following applies: JC-1 mitochondrial fluorescence, higher = more signal, called active from +8 up or from −8 down.
Test [8] in a line: JC-1 mitochondrial signal, unstimulated myeloma cells – cell-based, JC-1 fluorescence, RPMI8226, 24 h, 100 nL compound, profiling panel (AID 1169). Note: test concentration not given here. The following applies: JC-1 mitochondrial potential fluorescence, higher = more signal.
Test [9] is described as follows: JC-1 mitochondrial signal, unstimulated MM1S myeloma – cell-based, JC-1 fluorescence, 24 h, 100 nL compound, profiling panel (AID 1170). Note: test concentration not given here. Conditions: MM1S mitochondrial potential, higher = more signal.
Test [10] is described as follows: resazurin metabolic signal in A549 cells – cell-based, resazurin fluorescence, 24 h, PK04 Diversity Set, profiling panel (AID 1171). Note: test concentration not given here. The following applies: A549 viability, higher = more signal, called active from +8 up or from −8 down. Background: Alamar Blue is a resazurin reagent that responds to reducing activity.
Test [11] can be described thus: resazurin metabolic signal in HepG2 cells – cell-based, resazurin fluorescence, 24 h, PK04 Diversity Set, profiling panel (AID 1172). Note: test concentration not given here. Conditions: HepG2 viability, higher = more signal.
The nature of test [12]: budding yeast growth changes without added modifier – OD600, strain BY4716, 24 h, basal condition, primary screen (AID 1173). Conditions: S. cerevisiae BY4716 growth, OD600, 24 h; higher = more signal, called active from +8 up or from −8 down.
Test [13] can be described thus: viability profiling in MM1S myeloma cells – cell-based, resazurin fluorescence, basal, 24 h, PK04 Diversity Set, profiling panel (AID 1174). Note: test concentration not given here. The following applies: higher = more signal, called active from +8 up or from −8 down.
For test [14], the target named is Dihydroorotate dehydrogenase (quinone), mitochondrial (Plasmodium falciparum (isolate 3D7)) (UniProt Q08210). The test can be described thus: inhibition of P. falciparum DHODH – biochemical, C-terminal His tag, absorbance 600 nm, primary screen (AID 1175).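 Note: recombinant parasite enzyme with a five histidine tag at its C terminus; test concentration not given here.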 Conditions: PfDHODH enzyme, DCIP absorbance 600 nm; higher = more signal, called active from +8 up or from −8 down.

Test [15] is described as follows: inhibition of PAO1 biofilm formation – strain PAO1, LB-PBS medium, absorbance 600 nm, primary screen (AID 1176). Note: test concentration not given here. The following applies: P. aeruginosa PAO1 growth/biofilm, A600, 12 h; higher = more signal.
Test [16] can be described thus: growth modulation of vineyard yeast isolate – strain RM11-1a, OD600, basal, 24 h, primary screen (AID 1177).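 Note: cultures grown under basal conditions with no added stressor; test concentration not given here.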 The following applies: S. cerevisiae RM11-1a growth, OD600, 24 h; higher = more signal, called active from +8 up or from −8 down.
A short description of test [17]: growth of efflux-deficient E. coli DRC39 – strain DRC39, OD650, 24 h, E. coli filamentation inducers, primary screen (AID 1178).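 Note: growth measured as culture turbidity by optical density at 650 nm; test concentration not given here.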 Conditions: E. coli DRC39 acrAB, higher = more signal, called active from +8 up or from −8 down.
Test [18] is described as follows: growth of efflux-deficient E. coli DRC39 – strain DRC39, OD650, 48 h, E. coli filamentation inducers, primary screen (AID 1179).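 Note: screen aims at cell division blockers that make cells filament.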 The following applies: E. coli DRC39 delta-acrAB growth, higher = more signal, called active from +8 up or from −8 down.
Test [19] in a line: viability profiling in RPMI8226 myeloma cells – cell-based, resazurin fluorescence, basal, 24 h, PK04 Diversity Set, profiling panel (AID 1180).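 Note: RPMI8826 multiple myeloma cell line at 5000 cells per well; test concentration not given here.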 The following applies: higher = more signal.
Test [20] concerns the target E3 ubiquitin-protein ligase XIAP (Homo sapiens) (UniProt P98170). The test can be described thus: small molecules binding XIAP protein – biophysical, small-molecule microarray, fluorescence 635 nm, primary screen (AID 1181).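 Note: score merges 667 nm emission and signal to noise over triplicate slides.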 The following applies: higher = more signal.

Activity calls are given as the source filed them. Unless noted, the rule behind the calls is not given here.

Dihydroorotate dehydrogenase (quinone), mitochondrial (Plasmodium falciparum (isolate 3D7)), sequence (Q08210 whole entry, looked up): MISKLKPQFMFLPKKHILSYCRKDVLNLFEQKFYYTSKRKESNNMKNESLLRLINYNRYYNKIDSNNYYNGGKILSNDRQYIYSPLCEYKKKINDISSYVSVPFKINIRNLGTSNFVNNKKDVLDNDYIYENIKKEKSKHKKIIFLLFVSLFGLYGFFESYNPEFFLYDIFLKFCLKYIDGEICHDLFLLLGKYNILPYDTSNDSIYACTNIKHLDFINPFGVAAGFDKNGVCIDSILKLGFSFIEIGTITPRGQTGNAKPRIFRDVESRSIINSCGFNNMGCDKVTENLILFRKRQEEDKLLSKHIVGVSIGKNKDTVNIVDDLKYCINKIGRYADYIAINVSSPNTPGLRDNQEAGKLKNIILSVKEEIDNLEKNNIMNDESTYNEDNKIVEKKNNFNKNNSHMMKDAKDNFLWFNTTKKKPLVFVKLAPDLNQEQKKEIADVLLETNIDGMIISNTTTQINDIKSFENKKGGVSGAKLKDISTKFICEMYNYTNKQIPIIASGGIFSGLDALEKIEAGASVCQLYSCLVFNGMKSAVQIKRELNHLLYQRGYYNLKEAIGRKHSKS
E3 ubiquitin-protein ligase XIAP (Homo sapiens), sequence (P98170 whole entry, looked up): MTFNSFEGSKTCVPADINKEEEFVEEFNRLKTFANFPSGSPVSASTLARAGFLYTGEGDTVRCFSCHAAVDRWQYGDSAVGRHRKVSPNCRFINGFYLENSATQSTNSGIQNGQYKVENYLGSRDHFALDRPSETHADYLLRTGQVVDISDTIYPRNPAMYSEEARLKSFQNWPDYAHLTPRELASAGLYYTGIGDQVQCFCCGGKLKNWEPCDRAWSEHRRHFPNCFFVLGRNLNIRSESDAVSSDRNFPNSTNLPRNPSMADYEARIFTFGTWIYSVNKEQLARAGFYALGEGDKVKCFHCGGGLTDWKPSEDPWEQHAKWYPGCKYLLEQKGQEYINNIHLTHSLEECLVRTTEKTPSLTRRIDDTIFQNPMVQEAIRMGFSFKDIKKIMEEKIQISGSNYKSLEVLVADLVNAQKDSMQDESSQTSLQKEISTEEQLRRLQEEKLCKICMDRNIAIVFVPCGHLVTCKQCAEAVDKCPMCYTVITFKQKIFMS

Consider `C=C[C@@H](C)[C@@H](OC(=O)Nc1ccc(SC)cc1)c1ccc(OCCO)cc1`, for which the z-score in test [1] was -0.555; in test [2] it was 0.248; in [3], -1.37; in [4], -1.08; in test [5] it was -0.425; in test [6] it was -2.54. Moreover, the z-score in test [7] was -0.75 (inactive); in test [8], -0.15; in test [9] it was -0.434; in test [10] it was 0.491 (inactive); in [11], 0.627; in [12], -3.68 (inactive). The z-score was -0.682 (inactive) in [13]; 0.119 (inactive) in [15]; 0.296 (inactive) in [16]; -0.68 (inactive) in [17]; -0.504 (inactive) in [18]; 0.0167 in [19]. In addition, the composite z-score was 0.05 (inactive) in [14] and 0.0879 in test [20].

As to `CCOC(=O)C[C@H]1[C@H](OC(=O)c2ccc(-c3ccccc3)cc2)[C@@H](NC(=O)CC(C)C)c2cc(OCCCO)ccc2N1C(=O)c1ccccc1`, the z-score in test [1] was -0.426; in test [2] it was -0.257; in test [3], -0.0915; in test [4], -1.17; in test [5], -0.672; in test [6], 1.32. The z-score in [7] is -0.679 (inactive); in [8], 0.983; in test [9], 0.33; in test [10], -0.719 (inactive); in [11] it was -0.6; in test [12], 1.28 (inactive). The z-score was -0.281 (inactive) in [13]; 0.951 (inactive) in [15]; 0.964 (inactive) in test [16]; -0.635 (inactive) in test [17]; -0.776 (inactive) in [18]; -0.157 in test [19]. Further, the values for the composite z-score in [14] and in test [20] were 0.88 (inactive) and -0.0559, respectively.

Consider `O=C1OCC=C[C@H]2OC34C=CCN(c5ccc6ccccc6c5)C(=O)[C@H]3N(CCCCCO)C(=O)[C@@H]4[C@@H]12` (stereo not given in full), for which the z-score in [1] was -0.381; in test [2], -0.0217; in test [3] it was -1.08; in test [4], 0.589; in test [5] it was 0.0725; in test [6], -0.913. Moreover, the z-score is -0.436 (inactive) in [7]; -0.0765 in test [8]; 0.313 in test [9]; -1.01 (inactive) in test [10]; -0.658 in [11]; -0.459 (inactive) in [12]. Also, the z-score in test [13] was -0.818 (inactive); in [15], -0.634 (inactive); in [16], 0.176 (inactive); in test [17] it was -1.19 (inactive); in test [18], -1.3 (inactive); in test [19] it was -0.887. The composite z-score in test [14] was 0.28 (inactive); in [20], -0.0286.

For `CC(C)[C@H]1NC(=O)[C@@]23C(=O)N[C@@H](Cc4ccccc4)C2[C@H](C)[C@@]2(C)O[C@H]2C3/C=C/CCC/C=C/CNC(=O)[C@H](Cc2ccccc2)NC1=O` (stereo not given in full), the z-score in test [1] was -0.315; in test [2], 0.532; in test [3] it was 0.304; in test [4], -0.837; in test [5] it was -1.6; in [6], 1.18. Moreover, the z-score in [7] was -0.499 (inactive); in test [8], -0.157; in test [9], 1.84; in test [10], -1.25 (inactive); in [11], -1.15; in test [12], -1.76 (inactive). Besides, the z-score in test [13] is -0.457 (inactive); in test [15], -0.471 (inactive); in [16], -0.201 (inactive); in [17] it was -0.297 (inactive); in [18], -0.786 (inactive); in test [19], 0.0125. Also, the composite z-score in test [14] was 0.112 (inactive); in test [20], -0.039.

With `COc1ccc([Si](C)(C)[C@@H]2[C@@H](CCn3cc([C@H](O)c4ccccc4)nn3)O[C@]3(C(=O)N(c4ccccc4)c4ccccc43)[C@H]2C)cc1`, the z-score is -0.985 in test [1]; 1.98 in [2]; -2.22 in [3]; -1.18 in test [4]; -3.91 in test [5]; 1.63 in test [6]. Also, the z-score in [7] is 0.177 (inactive); in test [8] it was -0.973; in test [9], -0.681; in test [10], -2.3 (inactive); in test [11], -2.07; in test [12], -0.284 (inactive). In addition, the z-score in test [13] was -3.04 (inactive); in test [15], 1.08 (inactive); in test [16] it was 0.77 (inactive); in [17], -0.434 (inactive); in [18], -0.502 (inactive); in test [19], -3.15. Further, the results for the composite z-score in test [14] and in test [20] were -0.204 (inactive) and -0.131, respectively.

As for `NC(=O)[C@H]1[C@@H]2C(=O)O[C@@H](c3ccccc3)[C@@H](c3ccccc3)N2[C@@H](c2ccc(O)cc2)[C@]12C(=O)Nc1ccc(C#CC3=CCCCC3)cc12`, the z-score in [1] is -1.8; in test [2] it was 0.741; in test [3], -3.91; in test [4] it was -3.33; in [5], -4.54; in [6], -3.68. The z-score in [7] was -2.09 (inactive); in [8], -1.16; in [9], -1.32; in test [10], -0.3 (inactive); in test [11], -0.111; in test [12] it was 0.137 (inactive). Moreover, the z-score in test [13] is -2.5 (inactive); in test [15] it was -0.144 (inactive); in test [16] it was 1.76 (inactive); in test [17], -0.466 (inactive); in test [18] it was -0.51 (inactive); in test [19], -4.76. The composite z-score is -0.146 (inactive) in [14] and -0.0773 in test [20].

For the molecule `NC(=O)[C@@H]1[C@H]2C(=O)O[C@H](c3ccccc3)[C@H](c3ccccc3)N2[C@H](c2ccc(OCCO)cc2)[C@@]12C(=O)Nc1ccc(C#CCCO)cc12`, the z-score is -0.0173 in [1]; -0.387 in test [2]; 1.17 in test [3]; -0.929 in test [4]; 0.698 in [5]; -0.704 in test [6]. For the same molecule, the z-score in test [7] was -0.391 (inactive); in test [8], -0.323; in test [9], -0.939; in [10], -0.65 (inactive); in test [11], -0.632; in [12] it was -0.349 (inactive). The z-score in test [13] was -0.729 (inactive); in test [15], 1.42 (inactive); in test [16] it was 1.27 (inactive); in test [17] it was 0.544 (inactive); in test [18], 0.721 (inactive); in test [19] it was -0.83. Besides, the results for the composite z-score in test [14] and in test [20] were -1.26 (inactive) and 0.216, respectively.

Turning to `[N-]=[N+]=NCc1ccccc1C[C@]1(C(=O)N2CCOCC2)COC(c2ccc(OCCCO)cc2)=N1`, the z-score in [1] is 0.0386; in test [2], 0.926; in test [3], 0.383; in [4], -3.46; in test [5] it was -2.89; in test [6], 1.72. Moreover, the z-score in test [7] is 0.665 (inactive); in test [8], -0.843; in test [9] it was -0.968; in test [10] it was -0.36 (inactive); in [11], 0.0629; in test [12], -2.42 (inactive). Besides, the z-score in test [13] was 0.117 (inactive); in test [15], 0.715 (inactive); in [16], 1.43 (inactive); in [17], 2.56 (inactive); in test [18], 1.71 (inactive); in [19], 0.698. Further, the results for the composite z-score in [14] and in [20] were 0.42 (inactive) and 0.18, respectively.
